The text below walks through data of PubChem BioAssay.

The source made the active and inactive calls.

Assay [1] has as its system Plasmodium falciparum Sir2 (PF13_0152, Sir2A). In words: Plasmodium falciparum Sir2A binding compounds – biochemical, small-molecule microarray, 635 nm fluorescence, primary screen (AID 1098).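 Further: score merges spot fluorescence intensity with its signal-to-noise ratio.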 As to conditions: fluorescence 635 nm, higher = more signal.
A short description of assay [2]: probe aDKK1 binding to arrayed compounds – biochemical, biotinylated probe, 635/667 nm fluorescence, primary screen (AID 1099).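 Further: score merges 667nm spot fluorescence with signal to noise across triplicate slides.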 As to conditions: small-molecule microarray, higher = more signal.
A short description of assay [3]: probe aCHRDL2 binding to arrayed compounds – biochemical, biotinylated probe, 635/667 nm fluorescence, primary screen (AID 1100). As to conditions: small-molecule microarray, higher = more signal.
Assay [4] is described as follows: change in splice reporter luminescence, either direction, cell-based, HEK293, spliceosome inhibition project, primary screen (AID 1101).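 Further: HEK293 cells carrying a splicing-competent luciferase reporter gene; test concentration not given here.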 As to conditions: HEK293 splicing luciferase reporter, 24 h, higher = more signal, called active from +8 up or from −8 down. In general terms: Reporter assays use an easily measured gene product as a stand-in for the process of interest.

For assay [5], the target named is Fibroblast growth factor 10 (Homo sapiens) (UniProt O15520). Kind of assay: compounds binding fibroblast growth factor 10 – biochemical, small-molecule microarray, 635 nm fluorescence, primary screen (AID 1102). As to conditions: FGF10 binding, fluorescence 635 nm, higher = more signal.
The subject of assay [6] is glycogen synthase kinase-3 (GSK3A per assay name; protocol says GSK3B). In words: compounds binding glycogen synthase kinase-3 – biochemical, small-molecule microarray, 635 nm fluorescence, GSK3A, primary screen (AID 1103). Further: the record names both GSK3A and GSK3B. As to conditions: fluorescence 635 nm, higher = more signal.
The target in assay [7] is Epidermal growth factor receptor (Homo sapiens) (UniProt P00533). Kind of assay: compounds binding epidermal growth factor receptor – biochemical, small-molecule microarray, 635 nm fluorescence, primary screen (AID 1104).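 Further: score merges 667 nm emission intensity with spot signal to noise over triplicate slides.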 As to conditions: EGFR binding, higher = more signal.
Assay [8] has as its target Follistatin-related protein 3 (Homo sapiens) (UniProt O95633). In words: compounds binding follistatin-related protein 3 – biochemical, small-molecule microarray, 635 nm fluorescence, primary screen (AID 1105).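 Further: score merges emission near 667 nm and signal to noise per printed spot across three slides.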 To be noted: FSTL3 binding, higher = more signal.
The target in assay [9] is Dickkopf-related protein 1 (Homo sapiens) (UniProt O94907). In words: small molecules binding DKK1 protein – biochemical, small-molecule microarray, 635 nm fluorescence scan, primary screen (AID 1106).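 Further: score merges emission near 667 nm with signal to noise over three replicate slides.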 As to conditions: higher = more signal.
The test system of assay [10] is Inhibin beta A chain (activin A). Kind of assay: small molecules binding activin A – biochemical, small-molecule microarray, 635 nm fluorescence scan, primary screen (AID 1107).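 Further: mouse activin A protein probed at 4.33 µg/mL on printed slides; score merges bound-protein fluorescence near 667 nm with spot signal-to-noise.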 To be noted: INHBA, higher = more signal.
Assay [11] relates to Human papillomavirus type 1a protein E7 (residues 44-93). Kind of assay: small molecules binding HPV E7 44-93 – biochemical, small-molecule microarray, residues 44-93, 635 nm fluorescence, primary screen (AID 1108).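 Further: E7 fragment applied at 1 µg/mL in TBST for 1 h at 4 C; score combines spot fluorescence with its signal to noise ratio.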 As to conditions: fluorescence 635 nm, higher = more signal.
A short description of assay [12]: hepatitis C replication reporter changes, two-sided – Huh7 cells, luciferase reporter, HCV replication inhibitor project, primary screen (AID 1109).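 Further: huh7 hepatoma cells harbouring a luciferase neomycin HCV replicon reporter; luciferase luminescence as measure of HCV replicon replication; test concentration not given here.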 As to conditions: Huh7 HCV replicon luciferase reporter, 48 h; higher = more signal.
For assay [13], the target named is Left-right determination factor 2 (Homo sapiens) (UniProt O00292). Kind of assay: small molecules binding LEFTY2 protein – biochemical, small-molecule microarray, 635 nm fluorescence scan, primary screen (AID 1110). As to conditions: higher = more signal.
The target in assay [14] is Calmodulin-1 (Homo sapiens) (UniProt P0DP23). In words: small molecules binding calmodulin-1 with EGTA – biochemical, small-molecule microarray, Cy5-labelled CALM1, profiling panel (AID 1111).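 Further: labelled calmodulin applied in Tris saline Tween buffer holding calcium plus EGTA and DTT.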 To be noted: Cy5-CALM1 binding fluorescence, higher = more signal.
The target is the same in assay [15]. Kind of assay: small molecules binding Ca-loaded calmodulin-1 – biochemical, small-molecule microarray, Cy5-labelled CALM1, plus calcium, artefact control for SMM control-protein annotation, profiling panel (AID 1112).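 Further: score merges spot fluorescence with signal to noise from triplicate slides.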 To be noted: Cy5-CALM1 binding fluorescence, higher = more signal.
A short description of assay [16]: probe aWnt5a binding to arrayed compounds – biochemical, biotinylated probe, 635/667 nm fluorescence, primary screen (AID 1113).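 Further: score merges 667 nm fluorescence intensity with signal-to-noise per printed feature.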 As to conditions: small-molecule microarray, higher = more signal.
A short description of assay [17]: probe aShh binding to arrayed compounds – biochemical, biotinylated probe, 635/667 nm fluorescence, primary screen (AID 1114).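 Further: probe is biotin-labelled aShh protein from a stem cell growth factor screen; measures binding of labelled protein to compounds printed on the slide; score merges feature fluorescence at 667 nm with signal-to-noise.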 To be noted: small-molecule microarray, higher = more signal.
A short description of assay [18]: probe aNog binding to arrayed compounds – biochemical, biotinylated probe, 635/667 nm fluorescence, primary screen (AID 1115).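 Further: probe is biotinylated aNog protein used at 0.15 µg/mL for 1 h at 4 C; z-score combines 667 nm fluorescence of each spot with its signal to noise.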 As to conditions: small-molecule microarray, higher = more signal.
Assay [19] deals with Torsin-1A-interacting protein 1 (Homo sapiens) (UniProt Q5JTV8). In words: compound microarray binding of lysate hLAP1 – cell lysate, small-molecule microarray, COS7 lysate, 635/667 nm fluorescence, primary screen (AID 1116). To be noted: 635 nm fluorescence, higher = more signal.
Assay [20] has as its target Alpha-bungarotoxin (Bungarus multicinctus) (UniProt P60615). In words: compounds binding labelled alpha-BTX control protein – biochemical, small-molecule microarray, Alexa647 label, 635/667 nm fluorescence, artefact control for SMM control protein annotation, profiling panel (AID 1117). To be noted: alpha-BTX-A647 binding fluorescence, higher = more signal.

Follistatin-related protein 3 (Homo sapiens), sequence (O95633 whole entry, looked up): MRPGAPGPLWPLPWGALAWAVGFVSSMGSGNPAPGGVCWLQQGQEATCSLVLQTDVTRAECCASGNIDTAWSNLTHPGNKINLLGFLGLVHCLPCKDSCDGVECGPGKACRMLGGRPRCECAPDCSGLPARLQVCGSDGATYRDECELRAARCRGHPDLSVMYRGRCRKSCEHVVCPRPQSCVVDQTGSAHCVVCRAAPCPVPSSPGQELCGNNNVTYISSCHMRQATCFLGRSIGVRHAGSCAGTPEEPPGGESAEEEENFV
Epidermal growth factor receptor (Homo sapiens), sequence (P00533 whole entry, looked up): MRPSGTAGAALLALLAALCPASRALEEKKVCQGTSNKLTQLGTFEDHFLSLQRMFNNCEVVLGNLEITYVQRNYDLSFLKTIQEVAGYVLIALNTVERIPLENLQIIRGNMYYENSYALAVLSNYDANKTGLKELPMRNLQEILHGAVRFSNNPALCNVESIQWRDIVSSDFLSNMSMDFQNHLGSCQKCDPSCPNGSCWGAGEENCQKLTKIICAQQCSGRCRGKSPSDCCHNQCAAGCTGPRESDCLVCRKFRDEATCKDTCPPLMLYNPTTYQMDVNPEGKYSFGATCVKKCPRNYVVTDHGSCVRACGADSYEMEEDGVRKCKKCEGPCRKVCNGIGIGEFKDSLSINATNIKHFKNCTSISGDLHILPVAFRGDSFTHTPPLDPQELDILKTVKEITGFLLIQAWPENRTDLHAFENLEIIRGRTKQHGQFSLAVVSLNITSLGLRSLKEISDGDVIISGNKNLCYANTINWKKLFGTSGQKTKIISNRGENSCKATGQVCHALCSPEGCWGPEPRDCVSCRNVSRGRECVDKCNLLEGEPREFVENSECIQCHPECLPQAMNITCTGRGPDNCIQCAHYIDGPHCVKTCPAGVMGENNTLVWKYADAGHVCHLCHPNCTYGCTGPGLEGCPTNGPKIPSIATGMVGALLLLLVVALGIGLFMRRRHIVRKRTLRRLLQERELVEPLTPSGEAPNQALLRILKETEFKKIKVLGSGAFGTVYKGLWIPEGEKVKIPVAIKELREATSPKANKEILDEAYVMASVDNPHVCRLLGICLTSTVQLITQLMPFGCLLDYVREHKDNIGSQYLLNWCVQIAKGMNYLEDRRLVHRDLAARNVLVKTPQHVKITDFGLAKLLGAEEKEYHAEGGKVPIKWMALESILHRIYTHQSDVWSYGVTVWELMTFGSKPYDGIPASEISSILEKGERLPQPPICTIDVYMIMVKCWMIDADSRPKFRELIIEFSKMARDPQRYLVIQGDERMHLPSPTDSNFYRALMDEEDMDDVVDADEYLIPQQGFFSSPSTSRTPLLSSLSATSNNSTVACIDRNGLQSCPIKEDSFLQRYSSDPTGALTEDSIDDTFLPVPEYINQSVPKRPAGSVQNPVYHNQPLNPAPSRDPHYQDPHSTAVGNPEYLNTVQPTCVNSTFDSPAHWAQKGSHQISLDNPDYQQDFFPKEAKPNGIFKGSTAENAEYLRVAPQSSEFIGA
Alpha-bungarotoxin (Bungarus multicinctus), sequence (P60615 whole entry, looked up): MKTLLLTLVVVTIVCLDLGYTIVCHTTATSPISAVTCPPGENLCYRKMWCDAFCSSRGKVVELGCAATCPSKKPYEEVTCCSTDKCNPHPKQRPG
Torsin-1A-interacting protein 1 (Homo sapiens), sequence (Q5JTV8 whole entry, looked up): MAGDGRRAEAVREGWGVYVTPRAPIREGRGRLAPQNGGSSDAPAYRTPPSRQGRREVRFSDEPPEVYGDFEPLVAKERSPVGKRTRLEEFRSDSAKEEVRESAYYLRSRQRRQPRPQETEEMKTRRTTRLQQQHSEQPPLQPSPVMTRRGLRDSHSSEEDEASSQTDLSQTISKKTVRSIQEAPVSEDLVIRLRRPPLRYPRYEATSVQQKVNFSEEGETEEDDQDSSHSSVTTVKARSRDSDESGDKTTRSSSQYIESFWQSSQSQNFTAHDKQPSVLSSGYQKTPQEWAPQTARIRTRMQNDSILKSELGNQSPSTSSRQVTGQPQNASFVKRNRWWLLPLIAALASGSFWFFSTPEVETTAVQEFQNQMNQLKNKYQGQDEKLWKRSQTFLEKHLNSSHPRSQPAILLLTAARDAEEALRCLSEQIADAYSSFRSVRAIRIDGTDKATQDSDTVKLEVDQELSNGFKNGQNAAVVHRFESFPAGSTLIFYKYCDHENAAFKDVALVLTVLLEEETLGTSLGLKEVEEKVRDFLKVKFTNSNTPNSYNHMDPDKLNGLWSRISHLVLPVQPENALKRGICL
Fibroblast growth factor 10 (Homo sapiens), sequence (O15520 whole entry, looked up): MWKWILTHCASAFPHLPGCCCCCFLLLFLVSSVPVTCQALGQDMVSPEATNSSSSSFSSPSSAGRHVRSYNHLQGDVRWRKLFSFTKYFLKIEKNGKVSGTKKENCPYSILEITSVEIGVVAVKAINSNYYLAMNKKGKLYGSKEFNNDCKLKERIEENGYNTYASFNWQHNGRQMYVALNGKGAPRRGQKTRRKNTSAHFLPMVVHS
Left-right determination factor 2 (Homo sapiens), sequence (O00292 whole entry, looked up): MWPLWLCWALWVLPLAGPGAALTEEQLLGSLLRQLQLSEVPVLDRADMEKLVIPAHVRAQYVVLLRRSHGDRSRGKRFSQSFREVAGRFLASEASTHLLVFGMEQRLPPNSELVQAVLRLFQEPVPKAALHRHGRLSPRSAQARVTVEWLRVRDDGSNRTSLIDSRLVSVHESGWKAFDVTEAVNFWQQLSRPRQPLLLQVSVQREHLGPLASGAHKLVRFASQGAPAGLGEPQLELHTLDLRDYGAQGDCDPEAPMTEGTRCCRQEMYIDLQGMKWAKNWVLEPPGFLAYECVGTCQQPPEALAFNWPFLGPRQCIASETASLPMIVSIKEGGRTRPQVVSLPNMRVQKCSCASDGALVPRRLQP
Dickkopf-related protein 1 (Homo sapiens), sequence (O94907 whole entry, looked up): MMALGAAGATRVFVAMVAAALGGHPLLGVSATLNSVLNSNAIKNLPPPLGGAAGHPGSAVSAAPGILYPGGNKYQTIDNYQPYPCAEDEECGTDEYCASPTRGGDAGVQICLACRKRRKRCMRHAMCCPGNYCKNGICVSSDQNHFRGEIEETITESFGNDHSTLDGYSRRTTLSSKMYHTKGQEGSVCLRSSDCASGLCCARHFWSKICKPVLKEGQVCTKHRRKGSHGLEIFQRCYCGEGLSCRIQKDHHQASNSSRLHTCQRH

In the case of `COC(=O)C[C@H]1O[C@]2(C(=O)N(C)c3ccccc32)[C@@H](C)[C@@H]1[Si](C)(C)c1ccc(OC)cc1`, the composite z-score in assay [1] is 0.377; in assay [2], -0.198; in assay [3] it was -0.514; in assay [5], 1.29; in assay [6], 0.637; in assay [7] it was 0.309. The composite z-score was 0.558 in [8]; 0.344 in assay [9]; -0.27 in [10]; 0.353 in assay [11]; 1.02 in assay [13]; 0.0348 in assay [14]. In addition, the composite z-score in assay [15] is -0.327; in assay [16], 0.0502; in assay [17] it was -0.271; in assay [18], -0.141; in assay [19], 0.335; in [20], 0.449. Also, the z-score in [4] is -1.78 (inactive); in assay [12], -2.

Take `O=C(N1CCCCC1)[C@@]1(CCS(=O)(=O)c2ccccc2)N=C(c2ccc(OCCCO)cc2)O[C@H]1c1ccccc1`: the composite z-score in [1] is 0.332; in [2], 0.653; in [3], 0.896; in assay [5], 1.27; in assay [6] it was 0.811; in assay [7], -0.162. For the same compound, the composite z-score is 0.598 in assay [8]; -0.42 in assay [9]; 0.356 in [10]; 1.48 in assay [11]; -0.197 in [13]; -0.215 in assay [14]. Further, the composite z-score in assay [15] is -0.688; in assay [16] it was 0.212; in assay [17], 0.427; in assay [18], -0.133; in [19] it was 1.77; in assay [20], -0.0166. Moreover, the z-score in [4] is -0.372 (inactive); in assay [12], -3.07.

In the case of `Cc1ccc([C@@H]2CC=C(C(=O)O)[C@H](c3ccccc3)N2S(=O)(=O)c2ccc(C)cc2)cc1`, the composite z-score was 1.44 in [1]; 0.52 in assay [2]; 1.23 in assay [3]; 1.24 in assay [5]; 0.78 in [6]; -0.755 in [7]. Besides, the composite z-score in assay [8] is 0.0604; in [9], -1.69; in assay [10], -0.575; in assay [11], 0.961; in assay [13], -0.23; in assay [14], 2.35. Also, the composite z-score in assay [15] was found to be 0.535; in assay [16], 0.0599; in assay [17], 0.374; in [18], 1.05; in assay [19], 1.9; in [20] it was 1.79. Also, the z-score is 0.0744 (inactive) in assay [4] and 0.712 in assay [12].

As for `C[C@@H]1C=CCC(=O)OC[C@H]2O[C@@H](C=C[C@@H]2O)[C@H](C)C=CCC(=O)OC[C@H]2O[C@H]1C=C[C@@H]2O`, the composite z-score was 0.489 in [1]; -0.384 in assay [2]; -1.67 in [3]; 1.22 in assay [5]; 1.18 in assay [6]; 1.41 in [7]. Further, the composite z-score in assay [8] is 1.47; in [9], 2.11; in assay [10], 1.16; in [11] it was 0.14; in assay [13], 1.53; in assay [14] it was -0.365. In addition, the composite z-score was -2.23 in assay [15]; 0.275 in [16]; 0.186 in assay [17]; 0.854 in assay [18]; 0.196 in assay [19]; -0.22 in assay [20]. In addition, the z-score in assay [4] was -2.62 (inactive); in assay [12], -0.541.

Consider `O=C1OCCC/C=C\[C@H]2OC34C=CCN(CCN5CCOCC5)C(=O)[C@H]3N(CCCCCO)C(=O)[C@@H]4C12` (stereo not given in full), for which the composite z-score in assay [1] is 1.52; in [2] it was -0.413; in assay [3], -0.0252; in [5] it was -0.81; in assay [6] it was -0.188; in assay [7], -1.33. For the same compound, the composite z-score in assay [8] is -0.762; in assay [9] it was -0.333; in assay [10], 0.966; in assay [11], -0.827; in assay [13], -1.37; in assay [14], -0.725. For the same compound, the composite z-score is -1.26 in assay [15]; -0.226 in assay [16]; -0.147 in assay [17]; -0.356 in [18]; -0.849 in assay [19]; -0.918 in assay [20]. Besides, the z-score in assay [4] was -0.755 (inactive); in assay [12], -0.953.
